About 2,000 (36%) of roughly 5,500 compounds were called active. Roughly 18% stayed inconclusive and do not appear here. Rule as the data show it: active = normalized growth mostly below about 0.91 (no sharp cut-off); inconclusive = no clear call, values can overlap the other calls; inactive = mostly above about 0.92. The list shows a part of the results.
Assay: chemical genetic growth profiling, strain panel (AID 1159580);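 also: tested at 20 µM; growth read once vehicle control cultures reached saturation at 30 °C; 1 = growth at the plate median or of vehicle wells; lower values mean less growth of the strain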
Details: S. cerevisiae deletion strains, growth OD
[1] = locus YHR030C, strain SLT2, active compounds read low
[2] = locus YJL095W, strain BCK1, active compounds read low
[3] = locus YBR021W, strain FUR4, active compounds read low
[4] = locus YBR229C, strain ROT2, active compounds read low
[5] = locus YCL029C, strain bik1, active compounds read low
[6] = locus YDL035C, strain GPR1, active compounds read low
[7] = locus YDL074C, strain BRE1, active compounds read low
[8] = locus YDL101C, strain DUN1, active compounds read low
[9] = locus YDL185W, strain tfp1, active compounds read low
[10] = locus YDL192W, strain arf1, active compounds read low
[11] = locus YDR101C, strain arx1, active compounds read low
[12] = locus YDR162C, strain NBP2, active compounds read low
[13] = locus YDR318W, strain mcm21, active compounds read low
[14] = locus YDR388W, active compounds read low
[15] = locus YDR502C, strain sam2, active compounds read low
[16] = locus YER110C, active compounds read low
[17] = locus YER155C, strain BEM2, active compounds read low
[18] = locus YER167W, strain BCK2, active compounds read low
[19] = locus YGL078C, strain dbp3, active compounds read low
[20] = locus YGL086W, strain mad1, active compounds read low
[21] = locus YGL248W, strain PDE1, active compounds read low
[22] = locus YGR078C, strain PAC10, active compounds read low
[23] = locus YGR135W, strain pre9, active compounds read low
[24] = locus YGR252W, strain gcn5, active compounds read low
[25] = locus YHR079C, strain IRE1 (second series), active compounds read low
[26] = locus YHR094C, strain hxt1, active compounds read low
[27] = locus YHR129C, strain ARP1, active compounds read low
[28] = locus YHR200W, strain rpn10, active compounds read low
[29] = locus YIL066C, strain RNR3, active compounds read low
[30] = locus YIL073C, strain SPO22, active compounds read low
[31] = locus YIL125W, strain kgd1, active compounds read low
[32] = locus YIR030C, strain dcg1, active compounds read low
[33] = locus YJL134W, strain LCB3, active compounds read low
[34] = locus YJL168C, strain set2, active compounds read low
[35] = locus YJL187C, strain SWE1 (second series), active compounds read low
[36] = locus YJR043C, strain POL32, active compounds read low
[37] = locus YKL009W, strain mrt4, active compounds read low
[38] = locus YKL068W, active compounds read low
[39] = locus YKL085W, strain MDH1 (second series), active compounds read low
[40] = locus YKL085W, strain MDH1, active compounds read low
[41] = locus YKR001C, strain vps1, active compounds read low
[42] = locus YLR039C, strain RIC1, active compounds read low
[43] = locus YLR058C, strain SHM2, active compounds read low
[44] = locus YLR102C, strain apc9, active compounds read low
[45] = locus YLR268W, strain sec22, active compounds read low
[46] = locus YLR371W, strain rom2, active compounds read low
[47] = locus YLR418C, strain cdc73, active compounds read low
[48] = locus YML016C, strain PPZ1, active compounds read low
[49] = locus YML032C, strain rad52, active compounds read low
[50] = locus YML124C, strain tub3, active compounds read low
[51] = locus YMR078C, strain ctf18, active compounds read low
[52] = locus YMR223W, strain ubp8, active compounds read low
[53] = locus YMR307W, strain GAS1, active compounds read low
[54] = locus YNL067W, strain RPL9B, active compounds read low
[55] = locus YNL153C, strain GIM3, active compounds read low
[56] = locus YNL233W, strain BNI4, active compounds read low
[57] = locus YNL250W, strain rad50, active compounds read low
[58] = locus YNL271C, strain bni1, active compounds read low
[59] = locus YNL298W, strain CLA4, active compounds read low
[60] = locus YNL307C, strain MCK1, active compounds read low
[61] = locus YNL322C, strain KRE1, active compounds read low
[62] = locus YNR052C, strain pop2, active compounds read low
[63] = locus YOL147C, strain pex11, active compounds read low
[64] = locus YOR061W, strain CKA2, active compounds read low
[65] = locus YOR069W, strain VPS5, active compounds read low
[66] = locus YOR136W, strain idh2, active compounds read low
[67] = locus YOR144C, strain elg1, active compounds read low
[68] = locus YOR184W, strain ser1, active compounds read low
[69] = locus YOR316C, strain cot1, active compounds read low
[70] = locus YPR119W, strain clb2, active compounds read low
[71] = locus YPR141C, strain kar3, active compounds read low
[72] = locus YPR163C, strain tif3, active compounds read low
[73] = locus YPR167C, strain met16, active compounds read low
[74] = strain wtn01, active compounds read low
[75] = locus YDL134C, strain PPH21, active compounds read low
[76] = locus YEL061C, strain CIN8, active compounds read low
[77] = locus YLR330W, strain CHS5, active compounds read low
[78] = locus YLR342W, strain FKS1 (second series), active compounds read low
[79] = locus YMR263W, strain SAP30, active compounds read low
[80] = locus YPL055C, strain LGE1, active compounds read low

Measured: normalized growth

CS(=O)(=O)c1ccc([C@@H](O)[C@H](CF)NC(=O)C(Cl)Cl)cc1
inactive: [1] 1.03 | locus YHR079C, strain IRE1, active compounds read low 0.953 | [2] 0.973 | locus YJR066W, strain TOR1, active compounds read low 0.956 | locus YLR113W, strain HOG1, active compounds read low 0.935 | locus YNL183C, strain NPR1, active compounds read low 0.909 | locus YOR231W, strain MKK1, active compounds read low 0.969 | locus YPL256C, strain CLN2, active compounds read low 0.943

Cc1cc(=O)c2c(O)c3c(cc2o1)OCC(C)CC3 (stereo not drawn)
inactive: [3] 0.993 | [4] 0.981 | [5] 0.912 | [6] 0.954 | [7] 0.818 | [8] 0.898 | [9] 0.915 | [12] 0.885 | [18] 0.961 | [19] 0.936 | [26] 0.926 | [27] 0.926 | [29] 0.941 | [30] 0.796 | [2] 0.815 | [33] 0.969 | [35] 0.908 | [36] 0.966 | [37] 0.897 | [39] 0.942 | [40] 0.942 | [43] 0.926 | [44] 0.928 | [45] 0.914 | [48] 0.976 | [54] 0.919 | [57] 0.902 | [58] 0.922 | [59] 0.929 | [62] 0.932 | locus YOL012C, strain htz1 1.02 | [64] 0.98 | [65] 0.96 | [71] 0.918
active: [10] 0.848 | [11] 0.896 | [13] 0.858 | [14] 0.909 | [15] 0.858 | [16] 0.893 | [17] 0.849 | [20] 0.846 | [21] 0.881 | [22] 0.8 | [23] 0.806 | [24] 0.689 | [25] 0.925 | [28] 0.868 | [31] 0.924 | [32] 0.912 | [34] 0.914 | [38] 0.921 | [41] 0.797 | [42] 0.673 | [46] 0.821 | [47] 0.591 | [49] 0.881 | [50] 0.91 | [51] 0.899 | [52] 0.879 | [53] 0.588 | [55] 0.704 | [56] 0.826 | [60] 0.719 | [61] 0.923 | [63] 0.887 | [66] 0.915 | [67] 0.91 | [68] 0.725 | [69] 0.918 | [70] 0.914 | [72] 0.855 | [73] 0.868 | [74] 0.897

Cc1cc(=O)c2c(O)c3c(cc2o1)OC(C)(C)CC3
inactive: locus YAL013W, strain DEP1, active compounds read low 1.01 | [3] 1.07 | [4] 1 | [5] 0.967 | [6] 1.02 | [7] 1.03 | [8] 0.989 | [75] 0.981 | [9] 0.938 | [10] 0.965 | [11] 0.975 | [12] 1.01 | [13] 0.954 | [14] 0.966 | [15] 0.971 | [76] 1 | [16] 0.967 | [17] 0.995 | [18] 0.998 | [19] 0.951 | [20] 0.983 | [21] 1 | [22] 0.998 | [23] 0.923 | [24] 0.931 | [1] 0.992 | [25] 0.962 | [26] 0.975 | [27] 0.993 | [28] 0.968 | [29] 1.01 | [30] 0.899 | [31] 0.978 | [32] 0.949 | [2] 0.972 | [33] 1 | [34] 0.969 | [35] 0.973 | [37] 0.992 | [38] 0.976 | [39] 1 | [40] 1 | locus YKL190W, strain CNB1, active compounds read low 1 | [41] 0.96 | [42] 1.01 | [43] 0.994 | [44] 0.975 | [45] 0.989 | [77] 0.988 | [78] 1.08 | [46] 0.95 | [47] 0.972 | [48] 1.01 | [49] 0.963 | [50] 0.971 | [51] 0.951 | [52] 0.959 | [79] 0.973 | [53] 1.21 | [54] 0.97 | locus YNL128W, strain TEP1, active compounds read low 1 | [55] 0.973 | [56] 1.02 | [57] 0.967 | [58] 0.965 | [59] 0.961 | [60] 0.982 | [61] 0.995 | [62] 0.949 | locus YOL012C, strain htz1 0.959 | [63] 0.967 | [64] 1 | [65] 0.997 | [66] 0.997 | [67] 0.973 | [68] 1 | [69] 0.964 | [80] 1.05 | [70] 0.956 | [71] 0.946 | [72] 0.98 | [73] 0.949 | [74] 1

Cc1cc(=O)c2c(o1)-c1c(cc(O)c(O)c1C(=O)O)OC2
inactive: [3] 0.96 | [4] 0.996 | [5] 1.03 | [6] 1 | [7] 0.984 | [8] 1 | [75] 1 | [9] 1.01 | [10] 1.01 | [11] 1.01 | locus YDR150W, strain NUM1, active compounds read low 0.97 | [12] 0.987 | [13] 1.01 | [14] 1.01 | [15] 1.03 | [76] 1 | [16] 1.03 | [17] 1.01 | [18] 1.02 | [19] 1.02 | [20] 1.02 | [21] 0.996 | [22] 0.991 | [23] 1.02 | [24] 0.997 | [1] 1.01 | [25] 1.01 | [26] 1.02 | [27] 1.01 | [28] 1.03 | [29] 0.99 | [30] 1.05 | [31] 1.03 | [32] 1.02 | [2] 0.998 | [33] 1.01 | [34] 1.02 | [35] 1.02 | [36] 0.997 | [37] 1.03 | [38] 1.01 | [39] 1.01 | [40] 1.01 | [41] 1.02 | [42] 0.973 | [43] 1.01 | [44] 1.01 | locus YLR262C, strain YPT6, active compounds read low 1.02 | [45] 1.02 | [77] 0.991 | [78] 0.966 | [46] 1.03 | [47] 1.05 | [48] 0.998 | [49] 1.01 | [50] 1.01 | [51] 1.02 | [52] 1.01 | [79] 1 | [53] 0.935 | [54] 0.987 | [55] 1 | [56] 1.02 | [57] 1.03 | [58] 1.02 | [59] 1.03 | [60] 1.02 | [62] 1.02 | locus YOL006C, strain TOP1, active compounds read low 0.969 | locus YOL012C, strain htz1 0.545 | [63] 1.02 | [64] 1.01 | [65] 1 | [66] 1.03 | [67] 1.01 | [68] 1.03 | [69] 1.01 | [80] 1.01 | [70] 1.01 | [71] 1.02 | [72] 1.01 | [73] 1.03 | [74] 1.02
